The text below walks through data of ChEMBL document CHEMBL3988442, “University of Dundee, Small-Polar-MMV Screening Library” (2021).

Test [1] deals with T1, Aspartate--tRNA(Asp/Asn) ligase (Mycobacterium tuberculosis (strain ATCC 25618 / H37Rv)) (UniProt P9WFW3).
T1 sequence (whole entry): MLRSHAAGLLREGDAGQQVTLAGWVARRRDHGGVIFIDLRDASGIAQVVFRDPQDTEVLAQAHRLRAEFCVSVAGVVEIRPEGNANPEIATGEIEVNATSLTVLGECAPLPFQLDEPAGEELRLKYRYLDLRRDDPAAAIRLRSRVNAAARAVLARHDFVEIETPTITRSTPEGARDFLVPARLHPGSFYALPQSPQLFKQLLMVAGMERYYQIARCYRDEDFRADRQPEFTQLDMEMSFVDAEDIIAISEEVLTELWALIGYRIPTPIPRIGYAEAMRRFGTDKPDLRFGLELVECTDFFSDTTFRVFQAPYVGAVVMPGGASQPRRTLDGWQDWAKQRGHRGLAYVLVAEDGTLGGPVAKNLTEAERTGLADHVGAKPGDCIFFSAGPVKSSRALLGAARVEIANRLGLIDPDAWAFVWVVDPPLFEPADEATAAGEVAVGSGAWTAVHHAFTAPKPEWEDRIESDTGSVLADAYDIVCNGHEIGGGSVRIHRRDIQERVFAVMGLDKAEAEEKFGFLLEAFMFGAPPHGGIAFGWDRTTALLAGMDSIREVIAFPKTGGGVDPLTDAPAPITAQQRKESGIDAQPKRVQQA
Nature of the test: Assay for Asp RNA synthetase-1 from Mycobacterium tuberculosis. Also noted: scale not given: direction of the effect not stated beside the values. The test is classed as functional. As to conditions: 30 µM.

The target of test [2] is Shiga toxin 2 (Escherichia coli O157:H7) (UniProt P09385+P09386). Nature of the test: E. coli 0.157:H7 Shiga Toxin SOP - stx2 screening assay. Format: functional. Also noted: scale not given: direction of the effect not stated beside the values. The following applies: 30 µM.

`Cc1cc(C2CCCN(C(=O)c3cnn(C)c3)C2)ccn1` (stereo not drawn): the Percent Effect in test [1] was -6.03%; in test [2] it was -7.91%.

In the case of `CC(=O)N(Cc1ncc(C(C)C)o1)C1CCN(CCn2cccn2)C1` (stereo not drawn), the results for the Percent Effect in test [1] and in test [2] were -1.37% and 3.59%, respectively.

In the case of `Cc1cc(CN2CC[C@H]3C(=O)N(c4ccccc4)CCO[C@H]3C2)no1`, the results for the Percent Effect in test [1] and in test [2] were -4.96% and -8.26%, respectively.

For `CC(NC(=O)CCC(=O)c1cccs1)c1nnc2n1CCCCC2` (stereo not drawn), the Percent Effect in test [1] worked out at 3.67%; in test [2], 18.5%.

With `CCOCC(O)CN1CCN(C(=O)c2cccc(F)c2)CC1` (stereo not drawn), the Percent Effect was 0.145% in test [1] and -5.86% in test [2].

As for `CC(C)(C)c1nnc(CN2CCn3c(nnc3C3CC3)C2)o1`, the Percent Effect was 8.8% in test [1] and -5.14% in test [2].

As for `Cc1nccn1C1CCCN(C(=O)C2=NN(C)C(=O)CC2)C1` (stereo not drawn), the Percent Effect in test [1] was -1.52%; in test [2], 19%.

Regarding `Cc1cnn(CC2CN(c3ncnc4ccccc34)CCO2)c1` (stereo not drawn), the Percent Effect was -7% in test [1] and 6.94% in test [2].

With `CC(C)c1nccn1C1CCCN(C(=O)c2ccc3c(c2)OCO3)C1` (stereo not drawn), the Percent Effect in test [1] was -0.317%; in test [2] it was 10.5%.

Regarding `CN(C)C(=O)[C@H]1C[C@@H]2CCN(C3CCOCC3)C[C@H]2O1`, the results for the Percent Effect in test [1] and in test [2] were -3.87% and -13.4%, respectively.

As for `O=C(c1ccc2c(c1)COC2)N1CCN(CC2CC2)CC1`, the figures for the Percent Effect in test [1] and in test [2] were -0.514% and -1.4%, respectively.

As to `Cc1nn(C)cc1CCC(=O)N1CCCC(n2cncn2)C1` (stereo not drawn), the figures for the Percent Effect in test [1] and in test [2] were -2.1% and 12.3%, respectively.

`Cc1cccnc1NC(=O)NCc1ccc(N2CCNC(=O)C2)cc1`: the Percent Effect in test [1] is 5.31%; in test [2], -63.3%.

Regarding `C[S+]([O-])c1nncn1CC(=O)c1ccc(Cl)c(Cl)c1` (stereo not drawn), the Percent Effect in test [1] was 1.03%; in test [2], -25.1%.

In the case of `CC(=O)NCCNC(=O)CN1CCN(Cc2nccn2C)C(C)C1` (stereo not drawn), the figures for the Percent Effect in test [1] and in test [2] were 2.19% and 2.09%, respectively.

On to `Cc1ncccc1Oc1nccnc1C1CCN(C(C)C)CC1`, for which the values for the Percent Effect in test [1] and in test [2] were -4.09% and -1.37%, respectively.

Take `Cc1ccccc1-c1cncc(C2CCN(C(C)C)CC2)n1`: the Percent Effect was -1.25% in test [1] and -10.3% in test [2].

With `O=C(CSCC1CC1)N1CCCC(c2nccn2Cc2ccncc2)C1` (stereo not drawn), the Percent Effect was -7.86% in test [1] and 6.34% in test [2].

`Cc1ccc(C(=O)CCC(=O)N2CCC(c3nncn3C)CC2)cc1`: the Percent Effect in test [1] is 2.31%; in test [2] it was -30.7%.
